B1: GBRAP_125_3094 (protein)
chain: EEEALLAALRRLALALGFSEEEAEELAELAARSSLRQTLYALFAAEGYEELADLVEKLTEEQAREALLRLAAWLDAHPDASREEVVARAREIAEELLAAA
B2: GBRAP_160_4419 (protein)
chain: DELIEEVDELLDETEELVVELVEEGKREEAIAALRVGAGEILLLLDEDESVSEETEEKVDKILDETIKKFEENKDASPEEVRELLDKAREEILAVLKEGS
B3: GBRAP_137_3646 (protein)
chain: PNVTITKETIDDLVEINIEFDDPEKAEEAAELIRDVAHEHGALAVSIEINEDGTLEATIWVPKDKAQALIDALVTRLRTELGANVTVIDKDTGETTVVKA
B4: GBRAP_137_3669 (protein)
chain: MIEAEIELENGLAFARITVEGSKEELERAAEIAEDIAGEIPNLAVSVELSEDGTLVIDVFGTKEDVLKFLKELAKRLNKTVKVKTKNLETGEEKEEVIEP
B5: GBRAP_125_3102 (protein)
chain: EEEELLEALRRLALALGFSEEEAEEAARLAREFSLRQTLIALLLAEGEEELAELVEKLTEEQAKEVLRRLAEYLEAHPDATREEVVAKLRELVEEALAAA
B6: GBRAP_125_3104 (protein)
chain: SEEELLEDLKALALALGFSEEDAEEAARLAAEFSLKNTLIAILLAEGEEELAELVEKLTEEQAKEVLKKLAEYLKKHPNATKEEVIEKFKELVEEALAKS
B7: GBRAP_125_3101 (protein)
chain: MEEELLEALKRFALALGFSEEDAEEAAELAKKFSLKQTLIALLLAEGEEELAELVEKLTEEEAKEVLLKLDEYLKKNPNASKEEVLKKFKELVEEALKAS
B8: GBRAP_125_3103 (protein)
chain: EEEELLEALKALALALGFSEEDAEEAAELARRFSLKNTLIAILLAEGEEELAELVEKLTEEQAKEVLKKLAEWLKENPNASKEEVIKKLKELVEEALKKA
B9: GBRAP_184_5289 (protein)
chain: MVEEVVIEAENAEEAIKKIKEAAEKAKKEGKKLRLYLFLKNVDVEGFKKIAELLKELKEEGIIEDAIVEILDERTEEETDKFVEIADKAGIRLVIALSDE
B10: GBRAP_128_3375 (protein)
chain: VNEEFLKEIEELVEKMLESSVEEVRELTKKIVELLSKASLEEQEAAVEIILEKLPEFSVEKLEAIADVLREERKKASPELQELLADVEVEALNEAEEKEE
B11: GBRAP_184_5038 (protein)
chain: AIKEVTIEAKDLEELKAKLAELEEEMKNFKGDLIVHVKSPKFTKEMVEELMSTLKNMLDKGYISSATVGLDGEMTEEVVDLAVKLADEAGIKVVLALDEE
B12: GBRAP_11_2726 (protein)
chain: RKETILKFAKEAEALAKEIEKLIKEGPTKEGLEKLAKKAKALYEAAKKAGLPEDIVETLKIAAELLKEAIADPKNAEKYLREAAAAFRVAAGLLLLEAEE
B13: GBRAP_14_3852 (protein)
chain: IEELIKAVEETAKETKEMAKEVLPEHAEEVNKKIEELAKKIIKKIKEENLNKEEVAELMDEFAEELAKFIKEKGFANETEIAAIRATILNEAALKLDEIE
B14: GBRAP_150_3939 (protein)
chain: DLEELLLLAQGIETDLELALEPGFDKLKLAERALELAKDIAKESDEELKKLAEELIKLLEEAIKAIKAGAEEKEIQKLLEEALRKARELIEEIEKKIEEE
B15: GBRAP_9_7172 (protein)
chain: LKAAAAAAIAELREARDFILEIAPEAAAGAVDAAFDALIAALEAARADPTVTPEQFEATLAAGFAAIRAAAAAHLSPEVAAAVETEMLTVRDIADEKLDE
B16: GBRAP_95_7026 (protein)
chain: EDDQLLVDSLTEVLETYVDLGDEERAREAARRLVRALRENGILPLPKSISVEAAKLILEVALEELDLEELEALAKQLIEATKDEEVRKYAEAKIAEKRAR
B17: GBRAP_52_6035 (protein)
chain: MEERMRELARRIVELLLAGREEEARRLIREAVETLSEEELKLLGEELARLAREAAPEDLDAIMEAAFLLADALEEGGYDEVLADDLLARVAAAAVANLQA
B18: GBRAP_52_6034 (protein)
chain: MRERMRRLAEEAVALALAGDEEGAKALIKEAVETLSEEELKLLGEELARLAREAAPEDLDAIMEVAFWLADALIEAGYDEVFADDLEARVARAAVENLQA
B19: GBRAP_52_6042 (protein)
chain: MEERMRELAEEILALYLEGREEEARKLIREAVETLSEEELKLLGEALAELAREAPPEHLDAYMQAAFDLADALEEAGYDEVLADDLEARVAAAAVENLKR
B20: GBRAP_160_4751 (protein)
chain: SEALKKLKEEVKKIFEEGIEMLKEVPAEEAPTVLRGVMGEVLMEVFSSEAASDELEEEVGEVVDKAEAEAAANANAPVEYHIELLEKAKKEILEIIEKEI
B21: GBRAP_52_6275 (protein)
chain: MEEEAERLAEEFIRVALEGSEEEIREFARRLVEEKSEELIARVLEIVVEKAEELNAEEIEKLLEAVLILEGELEEAGRDPLPAQDAAARLAKLHEEKLKE
B22: GBRAP_78_6606 (protein)
chain: EVEELLEEAIELLSKAAKLLKELPPEVRDELMDLLVEAMSLLLESIEEGPNLKLLEEALKHVEEAIELLKKEKTPEAEKIIKLLEEAKEKIEKAIKLLKK
B23: GBRAP_184_5238 (protein)
chain: KVLEVTVEAADAEELRAKLEAVFAEAEAAGARVRLDVLVEELTPEKVDVLTEEIARMAAAGLLDLVEVTSSTPIAEEHIDRLVAAADAAGVRLVIAEPDE
B24: GBRAP_57_6464 (protein)
chain: MSPLEKALEHFEKAIKLIEEGASLEEILEEVEKGLEELDHTLLLDILLLLDPSARSDLSREELRERLLELVRRYLEEKGREEALKALKLMAGQVEMALTE
B25: GBRAP_125_3136 (protein)
chain: KRAALLALAEALARAMGFSEEEIAEIRRLAEAHDPAQTIVAIFLAAGAEEAAELAAEVLDKLSEEEIAALRALAEAARDLPLEEAVARLLAALKEAKAKL
B26: GBRAP_52_6252 (protein)
chain: MRARLRADAREILELVKEGREEEARRLAREIAETYNEEELRLFIDEFAALAAEAPKEDIDDVWRAAEILAEALEEAGWEEVLVDDALARTAAALVKVEAK
B27: GBRAP_184_5187 (protein)
chain: MVVEEELEIEDVAEARAKIAAIGERIAGKKAKLRVIVKAKKITVEIARTIMEGLGAIKAAGNATDITVELVGEMSEEVIDTAVELAKKAGIRVVIAMSEE
B28: GBRAP_11_2656 (protein)
chain: KKEAYKKAAELAEEAAKALQKLIEEGVDDEELIEKLRKLIEELKKLAEEELDEADKKEVEVVVELFEEFLADEENRLQLAEELLAGLRVLAGNFQLKADE
B29: GBRAP_84_7006 (protein)
chain: EREEEIVKLTKEILEKGSIELKALLLTYLILKNENKAATLALNDLLKEDPEAAVEALDRATEAYEEGKEEEVEKELKEKAKKEGKEVAELVEKLIKLLEE
B30: GBRAP_84_7007 (protein)
chain: SREQEILEITNKILEKGSIELKKKLLTYLILKNENKAATLALNYLLEEDPEAAVEALDEATEAYEEGKEEEVRKELLELAKKEGEEVYALVEELLELIDE
B31: GBRAP_84_7005 (protein)
chain: SREEEIVEITAEILEKASIETKALLLTYLILKNANKAATLALNDLLEEDPEAAVEALDRATEAYEEGKEEEVEKELLEKAKEEGEELAELVERLLELLKE

In all, about 4,500 sequences were measured (“median log2 fold change of GCK-ALFA target abundance (FLAG IP / Myc IP barcode read proportion)”: median about 0.078, lowest 2% from about -0.6 on). The sample as a whole holds a higher share of the lowest values than the screen did.

The target in the assay is GABARAP, O95166. Put plainly: median log2 fold change of GCK-ALFA target abundance (FLAG IP / Myc IP barcode read proportion) (log2 ratio); each designed protein is fused to an ALFA-tag nanobody in HEK293 cells to bring the named protein to FLAG-tagged glucokinase (GCK); Myc marks an untargeted standard; higher = target protein stabilised (more abundant). Particulars: target protein: 3xFLAG-MCP-GCK-ALFA reporter; HEK293 landing pad (RPLP). Put shortly: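 HEK293 landing-pad cells received a recombined binder library fused to the ALFA nanobody and were induced with 2 μg mL^−1 doxycycline, then transfected with a plasmid encoding a FLAG-tagged target and a Myc-tagged standard. Lysates were collected after 48 h for anti-FLAG and anti-Myc immunoprecipitation, and the circular RNA barcodes were reverse transcribed, amplified and sequenced. Target abundance for each binder is the median log2 ratio of FLAG to Myc barcode read proportions. Barcodes had to reach a proportion of at least 10^−7 in both replicates, each binder needed at least 3 barcodes per replicate, a pseudocount of 10^−6 was applied, and the two replicates were pooled.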
Chain of GABARAP, O95166 (O95166 whole entry, the tested form may be a part): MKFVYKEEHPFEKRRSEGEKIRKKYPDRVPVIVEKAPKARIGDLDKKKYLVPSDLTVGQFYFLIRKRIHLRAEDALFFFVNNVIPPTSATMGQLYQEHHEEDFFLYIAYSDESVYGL
As to B1, the “median log2 fold change” value is 0.075.
As to B2, the “median log2 fold change” value was -0.0618.
Then B3, with -0.0128.
As to B4, the “median log2 fold change” value stood at 0.0022.
Then B5, with -0.364.
In the case of B6, the “median log2 fold change” value was -0.801.
Take B7: the “median log2 fold change” value was -0.382.
The same measure for B8: -1.16; for B9: -0.121; for B10: 0.132.
The same measure for B11: 0.0979.
On to B12, for which the “median log2 fold change” value stood at 0.0545.
The same measure for B13: 0.15.
Then B14, with 0.139; and B15, with -0.00921; and B16, with 0.182.
Consider B17, for which the “median log2 fold change” value was -0.612.
With B18, the “median log2 fold change” value is -0.573.
On to B19, for which the “median log2 fold change” value is -0.435.
Then B20, with -0.117.
Then B21, with 0.0823; and B22, with -0.743; and B23, with 0.168.
Then B24, with 0.249.
B25: the “median log2 fold change” value is -0.351.
With B26, the “median log2 fold change” value is -0.272.
Then B27, with 0.57; and B28, with 0.336.
In the case of B29, the “median log2 fold change” value is -0.666.
The same measure for B30: -0.316; for B31: -0.259.

The values above are taken from the supplement of paper PMC12632987.
